The list is not random: actives were taken first. Their share in the collection is about 9.8%.
CBFb RUNX1 block: blocks binding between human CBF-beta and RUNX1. 230,000 tested, under 10 active. Q01196+Q13951. Potency, µM (titrated, usually from 59.8 µM), inactives show at the top dose activity, negative = inhibition, hits mostly inhibitors. AlphaScreen CBFb-His/RUNX1-biotin binding, biochemical. AID 1477; also: % of control where 0% means no effect
Target sequence (Q01196 whole entry, looked up): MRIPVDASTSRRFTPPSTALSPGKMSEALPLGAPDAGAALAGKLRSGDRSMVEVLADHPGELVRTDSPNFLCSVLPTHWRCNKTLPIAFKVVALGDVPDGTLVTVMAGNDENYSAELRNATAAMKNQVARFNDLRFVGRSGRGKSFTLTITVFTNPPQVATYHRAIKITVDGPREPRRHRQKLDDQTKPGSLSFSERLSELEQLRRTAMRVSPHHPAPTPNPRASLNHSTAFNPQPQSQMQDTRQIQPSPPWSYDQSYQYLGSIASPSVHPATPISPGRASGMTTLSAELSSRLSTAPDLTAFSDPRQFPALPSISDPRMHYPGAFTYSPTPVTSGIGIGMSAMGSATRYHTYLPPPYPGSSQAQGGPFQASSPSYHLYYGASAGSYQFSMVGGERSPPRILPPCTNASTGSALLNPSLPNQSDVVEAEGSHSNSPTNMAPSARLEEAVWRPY
Target sequence (Q13951 whole entry, looked up): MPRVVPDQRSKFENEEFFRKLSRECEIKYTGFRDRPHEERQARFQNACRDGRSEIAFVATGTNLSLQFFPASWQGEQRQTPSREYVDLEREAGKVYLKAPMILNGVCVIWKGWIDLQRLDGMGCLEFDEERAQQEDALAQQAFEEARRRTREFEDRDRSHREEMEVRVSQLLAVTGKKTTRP
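AlphaScreen binding: CBFb-His and RUNX1-biotin (30 nM each) preincubated 20 min, compound added for 15 min, then nickel and streptavidin beads for 90 min, all at room temperature. Disruption of the interaction by any mechanism counts as activity.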
KDM4E inh: JMJD2E (human) inhibition. Potency, µM (series often up to 57.1 µM), for the others: at the highest dose activity change, negative = inhibition, hits mostly inhibitors. actives 1.6% (n = 230,000). JMJD2E catalytic domain, FDH-coupled NADH fluorescence (FDH is formaldehyde dehydrogenase). B2RXH2; active = well fitted inhibition curve with a large enough effect, not every such curve was filed as active; inconclusive = small, poorly fitted or top-dose-only effect, or another doubt; inactive = no such curve, though single readings can be large or run the other way;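 also: potency is read from the fitted curve at half-maximal effect; 0% = wells with enzyme and -100% = buffer wells without enzyme; nearly all actives have a fitted effect of over 50% in size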
HTT cytoprotect: Huntington cell model cytoprotection by ATP luminescence; PC12 HTT-Q103 induced, cytoprotection, ATP luminescence, 40 h; Potency, µM (highest dose often 56.4 µM), for the others: cytoprotection (ATP increase), most hits filed as activators; actives 0.14% (n = 230,000); also: potency is read from the fitted curve at half-maximal effect; % of control where 0% means no effect; nearly all actives have a fitted effect of over 45% in size
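Compounds added alongside 100 nM tebufenozide, which induces toxic Q103 huntingtin exon 1-GFP in stable PC12 cells; surviving cells quantified by luminescent ATP measurement. Medium: phenol red-free DMEM, 5% equine and 5% calf serum.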
ALDH1A1 inh: blocks purified human ALDH1A1 activity. AID 1030. Purified ALDH1A1, NADH fluorescence, propionaldehyde substrate. Potency, µM (doses to about 75.3 µM), for the others: at the highest dose activity, negative = inhibition, actives largely listed as inhibitors. actives 7.3% (n = 220,000); active = well fitted inhibition curve with a large enough effect, not every such curve was filed as active; inconclusive = small, poorly fitted or top-dose-only effect, or another doubt; inactive = no such curve, though single readings can be large or run the other way;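 also: potency is read from the fitted curve at half-maximal effect; plate controls were no enzyme wells and a reference inhibitor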
HPGD block: blocks human HPGD enzyme activity | P15428 | purified HPGD, NADH fluorescence kinetic, PGE2 substrate | Potency, µM, inactives show top-dose activity change, negative = inhibition, hits mostly inhibitors | actives 4.3% (n = 150,000) | AID 894; active = well fitted inhibition curve with a large enough effect, not every such curve was filed as active; inconclusive = small, poorly fitted or top-dose-only effect, or another doubt; inactive = no such curve, though single readings can be large or run the other way; also: potency is read from the fitted curve at half-maximal effect; % is scaled to controls: 0 for no effect and ±100 for the full control effect
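NADH formation kinetics: reaction with 30 uM PGE2 and 1 mM NAD+ (final), 20 nM enzyme, Tris-HCl pH 8 with Tween 20, after 15 min compound preincubation at room temperature. Fluorescence change, last versus first of five reads.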
HTT aggregate: mutant huntingtin aggregation inhibition | PC12 HttQ103-GFP aggregates, Acumen cytometry, 40 h | Potency, µM (titrated, usually from 46.1 µM), inactives show at the top dose activity change, negative = inhibition, hits mostly inhibitors | actives 1.1% (n = 220,000) | AID 1688; also: potency is read from the fitted curve at half-maximal effect; % is scaled to controls: 0 for no effect and ±100 for the full control effect; nearly all actives have a fitted effect of over 60% in size
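PC12/HTTQ103-GFP, ecdysone-inducible; teb 100 nM; cpd qHTS titration; GFP aggregates read on laser cytometer, Ex 488/Em 500-530 nm.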
Numbers without * were called inactive; [ ] = another dose, or the depositor's remark. Unless noted, calls follow the shape of the dose curve; as a rule, active = well fitted curve in the direction sought with a large enough effect; inconclusive = small, poorly fitted or top-dose-only effect, or another doubt; inactive = no such curve, though single readings can be large; an effect the other way counts as inactive or inconclusive.

How did O=C1C2C3C=CC([C@@H]2C(=O)N1C1CC1)[C@H]1C(=O)N(C2CC2)C(=O)C31 (some centres not stated) do in these assays?
CBFb RUNX1 block: -0.9%; KDM4E inh: 0.0%; HTT cytoprotect: 5.5%; ALDH1A1 inh: inconclusive; HPGD block: -5.6%; HTT aggregate: 14.1%

How did O=C1CC(Sc2ccc(Cl)cc2)C(=O)N1Cc1ccncc1 (configuration not stated) do in these assays?
CBFb RUNX1 block: 5.0%; KDM4E inh: -10.2%; HTT cytoprotect: 2.5%[10 µM]; HTT aggregate: -20.8%[9.22 µM]

Results for COc1ccccc1NS(=O)(=O)c1cc(NC(=O)CC(C)(C)C)ccc1N1CCOCC1 ?
CBFb RUNX1 block: -12.2%; KDM4E inh: 0.0%; HTT cytoprotect: -53.2%; ALDH1A1 inh: -5.5%; HTT aggregate: -0.5%

How did CCCCn1c(O)c(N=NC(=O)c2ccccc2NS(=O)(=O)c2cccs2)c2ccccc21 do in these assays?
CBFb RUNX1 block: -6.0%; KDM4E inh: 8.6%; HTT cytoprotect: 12.3%[10 µM]; ALDH1A1 inh: 11.2µM*; HPGD block: -12.8%; HTT aggregate: -7.6%

What do the screens show for `O=C(c1ccccc1)N1CCN(C(=O)c2ccccc2)CC1`?
CBFb RUNX1 block: -6.8%; KDM4E inh: 19.0%; HTT cytoprotect: -14.7%[10 µM]; ALDH1A1 inh: 1.4%; HPGD block: 0.1%; HTT aggregate: 9.8%

What do the screens show for `O=C(O)c1cccc(C(=O)O)n1`?
CBFb RUNX1 block: -0.6%; KDM4E inh: 8.91µM*; HTT cytoprotect: 14.7%; ALDH1A1 inh: 15.4%; HPGD block: -13.9%; HTT aggregate: -7.1%

Results for O=c1c2ccccc2c(C=NCc2ccccn2)c(O)n1-c1ccccc1 ?
CBFb RUNX1 block: -0.3%; KDM4E inh: inconclusive; ALDH1A1 inh: -7.3%; HPGD block: inconclusive; HTT aggregate: 0.6%

Results for C=CCN(c1ccccc1)S(=O)(=O)c1cccc(C(=O)Oc2ccc3c(C)cc(=O)oc3c2)c1 ?
CBFb RUNX1 block: 2.6%; KDM4E inh: inconclusive; HTT cytoprotect: 29.3%[10 µM]; ALDH1A1 inh: inconclusive; HPGD block: inconclusive; HTT aggregate: -15.2%

How did COc1ccc(Cn2nnnc2C(c2ccccc2)N2CCN(C3CCCC3)CC2)cc1 (configuration not stated) do in these assays?
CBFb RUNX1 block: 18.1%; KDM4E inh: inconclusive; HTT cytoprotect: 11.9%[10 µM]; ALDH1A1 inh: 8.91µM*; HPGD block: -8.8%; HTT aggregate: inconclusive

Results for Cc1ccc(/C=c2\sc3n(c2=O)CN(c2ccc(Br)cc2)CN=3)o1 ?
CBFb RUNX1 block: 8.0%; KDM4E inh: -5.9%; HTT cytoprotect: -29.0%; ALDH1A1 inh: 14.1µM*; HPGD block: -16.6%; HTT aggregate: 30.7%

How did CN(C)c1ccc(C(=S)NCc2ccco2)cc1 do in these assays?
CBFb RUNX1 block: -8.6%; KDM4E inh: -12.6%; HTT cytoprotect: -14.2%[10 µM]; ALDH1A1 inh: 5.01µM*; HPGD block: inconclusive; HTT aggregate: 6.4%

What do the screens show for `O=C(/C=C/c1ccccc1)NC1CCSC1=O` (configuration not stated)?
CBFb RUNX1 block: 0.8%; KDM4E inh: 0.2%; HTT cytoprotect: -6.1%[1.9 µM]; ALDH1A1 inh: -12.3%; HPGD block: -1.5%; HTT aggregate: 5.8%

Results for CC(=O)c1ccc(NS(=O)(=O)c2ccc(C(C)(C)C)cc2)cc1 ?
CBFb RUNX1 block: 2.7%; KDM4E inh: 0.0%; HTT cytoprotect: 20.3%; ALDH1A1 inh: 12.6µM*; HTT aggregate: -28.5%

Results for Cc1[nH]c2ccc(-c3nnc(SCC(=O)c4ccccc4F)o3)cc2c1C ?
CBFb RUNX1 block: -12.0%; KDM4E inh: -0.4%; HTT cytoprotect: -11.4%; ALDH1A1 inh: 1.8%; HTT aggregate: 21.6%

Results for c1ccc(COCCCc2cnc[nH]2)cc1 ?
CBFb RUNX1 block: 10.2%; HTT cytoprotect: -2.0%; ALDH1A1 inh: -14.1%; HPGD block: -2.0%

What do the screens show for `CCCc1cc2c(=O)c(-c3ccc4c(c3)OCCO4)coc2cc1OS(C)(=O)=O`?
CBFb RUNX1 block: -1.3%; KDM4E inh: -14.0%; HTT cytoprotect: -18.4%[10 µM]; ALDH1A1 inh: inconclusive; HPGD block: -19.0%; HTT aggregate: inconclusive

Results for COc1cc(/C=C2\SC(=Nc3c(C)n(C)n(-c4ccccc4)c3=O)NC2=O)ccc1O ?
CBFb RUNX1 block: 3.7%; KDM4E inh: -12.1%; HTT cytoprotect: 26.7%[10 µM]; ALDH1A1 inh: -5.3%; HPGD block: 14.1µM*; HTT aggregate: inconclusive
